# Laboratory results: paper PMC5540273 (PLoS ONE, 2017)
# Tests used:
# Details in all cases: concentration: 1 μM, replicates: in singlicate; n = 1
# MAP3K15 = tested on: MAP3K15
# MAP3K1 = tested on: MAP3K1
# MAP3K2 = tested on: MAP3K2
# MAP3K3 = tested on: MAP3K3
# MAP3K4 = tested on: MAP3K4
# MAP4K2 = tested on: MAP4K2
# MAP4K3 = tested on: MAP4K3
# MAP4K4 = tested on: MAP4K4
# MAP4K5 = tested on: MAP4K5
# MAPKAPK2 = tested on: MAPKAPK2
# MAPKAPK5 = tested on: MAPKAPK5
# MARK1 = tested on: MARK1
# MARK2 = tested on: MARK2
# MARK3 = tested on: MARK3
# MARK4 = tested on: MARK4
# MAST1 = tested on: MAST1
# MEK1 = tested on: T1, MEK1
# T1 construct: gene MAP2K1
# MEK2 = tested on: T2, MEK2
# T2 construct: gene MAP2K2
# MEK3 = tested on: T3, MEK3
# T3 construct: gene MAP2K3
# MEK4 = tested on: T4, MEK4
# T4 construct: gene MAP2K4
# 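Further: KINOMEscan kinase panel screen.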
smiles,measurement,setting,value
c1ccc(Oc2ccc(Nc3ccnc4cc(-c5ccc(CNCCN6CCOCC6)o5)ccc34)cc2)nc1 [GW567145],%Inh,MAP3K15,0%
same,%Inh,MAP3K1,9%
same,%Inh,MAP3K2,1%
same,%Inh,MAP3K3,0%
same,%Inh,MAP3K4,0%
same,%Inh,MAP4K2,0%
same,%Inh,MAP4K3,0%
same,%Inh,MAP4K4,9%
same,%Inh,MAP4K5,56%
same,%Inh,MAPKAPK2,0%
same,%Inh,MAPKAPK5,0%
same,%Inh,MARK1,0%
same,%Inh,MARK2,0%
same,%Inh,MARK3,0%
same,%Inh,MARK4,0%
same,%Inh,MAST1,34%
same,%Inh,MEK1,90.8%
same,%Inh,MEK2,94.2%
same,%Inh,MEK3,0%
same,%Inh,MEK4,0%
Cc1ccc(C(=O)N2CC[C@@H](O)C2)cc1-n1c(C)cc(OCc2ccc(F)cc2F)c(Br)c1=O,%Inh,MAP3K15,0%
same,%Inh,MAP3K1,0%
same,%Inh,MAP3K2,0%
same,%Inh,MAP3K3,0%
same,%Inh,MAP3K4,0%
same,%Inh,MAP4K2,0%
same,%Inh,MAP4K3,0%
same,%Inh,MAP4K4,6%
same,%Inh,MAP4K5,8%
same,%Inh,MAPKAPK2,0%
same,%Inh,MAPKAPK5,0%
same,%Inh,MARK1,0%
same,%Inh,MARK2,0%
same,%Inh,MARK3,0%
same,%Inh,MARK4,0%
same,%Inh,MAST1,0%
same,%Inh,MEK1,0%
same,%Inh,MEK2,36%
same,%Inh,MEK3,0%
same,%Inh,MEK4,0%
CN1CCN(Cc2cccc(-c3ccc4c(Nc5ccc(Oc6ccccc6)cc5)ccnc4c3)c2)CC1 [GW578342],%Inh,MAP3K15,0%
same,%Inh,MAP3K1,0%
same,%Inh,MAP3K2,0%
same,%Inh,MAP3K3,0%
same,%Inh,MAP3K4,15%
same,%Inh,MAP4K2,0%
same,%Inh,MAP4K3,0%
same,%Inh,MAP4K4,0%
same,%Inh,MAP4K5,0%
same,%Inh,MAPKAPK2,3%
same,%Inh,MAPKAPK5,0%
same,%Inh,MARK1,0%
same,%Inh,MARK2,5%
same,%Inh,MARK3,0%
same,%Inh,MARK4,0%
same,%Inh,MAST1,47%
same,%Inh,MEK1,54%
same,%Inh,MEK2,55%
same,%Inh,MEK3,0%
same,%Inh,MEK4,9%
CC(=O)N1CCN(c2ccc(Nc3nccc(-c4sc(C(C)C)nc4-c4cccc(NS(=O)(=O)c5cccc(Cl)c5)c4)n3)cn2)CC1 [GSK1660437],%Inh,MAP3K15,16%
same,%Inh,MAP3K1,12%
same,%Inh,MAP3K2,0%
same,%Inh,MAP3K3,7%
same,%Inh,MAP3K4,0%
same,%Inh,MAP4K2,8%
same,%Inh,MAP4K3,10%
same,%Inh,MAP4K4,13%
same,%Inh,MAP4K5,54%
same,%Inh,MAPKAPK2,19%
same,%Inh,MAPKAPK5,0%
same,%Inh,MARK1,0%
same,%Inh,MARK2,0%
same,%Inh,MARK3,0%
same,%Inh,MARK4,12%
same,%Inh,MAST1,0%
same,%Inh,MEK1,1%
same,%Inh,MEK2,0%
same,%Inh,MEK3,23%
same,%Inh,MEK4,99.2%
O=C(Nc1cccc(-c2nn3ccccc3c2-c2ccnc(Nc3cccc(C(F)(F)F)c3)n2)c1)c1c(F)cccc1F [GSK292658],%Inh,MAP3K15,26%
same,%Inh,MAP3K1,11%
same,%Inh,MAP3K2,0%
same,%Inh,MAP3K3,2%
same,%Inh,MAP3K4,6%
same,%Inh,MAP4K2,6%
same,%Inh,MAP4K3,0%
same,%Inh,MAP4K4,1%
same,%Inh,MAP4K5,15%
same,%Inh,MAPKAPK2,21%
same,%Inh,MAPKAPK5,0%
same,%Inh,MARK1,0%
same,%Inh,MARK2,0%
same,%Inh,MARK3,3%
same,%Inh,MARK4,0%
same,%Inh,MAST1,0%
same,%Inh,MEK1,3%
same,%Inh,MEK2,0%
same,%Inh,MEK3,0%
same,%Inh,MEK4,17%
Cl.NC(=O)c1cccc(Nc2nccc(Nc3ccc(Oc4c(Cl)cccc4Cl)c(Cl)c3)n2)c1 [GW659009],%Inh,MAP3K15,18%
same,%Inh,MAP3K1,0%
same,%Inh,MAP3K2,0%
same,%Inh,MAP3K3,3%
same,%Inh,MAP3K4,0%
same,%Inh,MAP4K2,10%
same,%Inh,MAP4K3,0%
same,%Inh,MAP4K4,0%
same,%Inh,MAP4K5,0%
same,%Inh,MAPKAPK2,0%
same,%Inh,MAPKAPK5,0%
same,%Inh,MARK1,0%
same,%Inh,MARK2,0%
same,%Inh,MARK3,7%
same,%Inh,MARK4,0%
same,%Inh,MAST1,0%
same,%Inh,MEK1,0%
same,%Inh,MEK2,0%
same,%Inh,MEK3,0%
same,%Inh,MEK4,30%
COC(=O)Nc1nc2cc(Oc3ccc(NC(=O)Nc4cc(C(F)(F)F)ccc4F)cn3)ccc2[nH]1.Cl.Cl [GW681170],%Inh,MAP3K15,0%
same,%Inh,MAP3K1,11%
same,%Inh,MAP3K2,0%
same,%Inh,MAP3K3,0%
same,%Inh,MAP3K4,9%
same,%Inh,MAP4K2,0%
same,%Inh,MAP4K3,3%
same,%Inh,MAP4K4,3%
same,%Inh,MAP4K5,0%
same,%Inh,MAPKAPK2,0%
same,%Inh,MAPKAPK5,0%
same,%Inh,MARK1,0%
same,%Inh,MARK2,0%
same,%Inh,MARK3,14%
same,%Inh,MARK4,0%
same,%Inh,MAST1,24%
same,%Inh,MEK1,0%
same,%Inh,MEK2,2%
same,%Inh,MEK3,7%
same,%Inh,MEK4,0%
CC(C)(C)c1ccc2nccc(Nc3cccc(O)c3)c2c1 [GW856795],%Inh,MAP3K15,0%
same,%Inh,MAP3K1,0%
same,%Inh,MAP3K2,0%
same,%Inh,MAP3K3,0%
same,%Inh,MAP3K4,0%
same,%Inh,MAP4K2,100%
same,%Inh,MAP4K3,0%
same,%Inh,MAP4K4,23%
same,%Inh,MAP4K5,29%
same,%Inh,MAPKAPK2,11%
same,%Inh,MAPKAPK5,0%
same,%Inh,MARK1,9%
same,%Inh,MARK2,2%
same,%Inh,MARK3,27%
same,%Inh,MARK4,21%
same,%Inh,MAST1,22%
same,%Inh,MEK1,46%
same,%Inh,MEK2,44%
same,%Inh,MEK3,49%
same,%Inh,MEK4,0%
Nc1n[nH]c2cnc(-c3ccccc3)cc12 [SB-642124],%Inh,MAP3K15,21%
same,%Inh,MAP3K1,14%
same,%Inh,MAP3K2,12%
same,%Inh,MAP3K3,0%
same,%Inh,MAP3K4,23%
same,%Inh,MAP4K2,31%
same,%Inh,MAP4K3,3%
same,%Inh,MAP4K4,17%
same,%Inh,MAP4K5,0%
same,%Inh,MAPKAPK2,20%
same,%Inh,MAPKAPK5,0%
same,%Inh,MARK1,0%
same,%Inh,MARK2,0%
same,%Inh,MARK3,0%
same,%Inh,MARK4,0%
same,%Inh,MAST1,14%
same,%Inh,MEK1,0%
same,%Inh,MEK2,0%
same,%Inh,MEK3,0%
same,%Inh,MEK4,37%
